For 40 molecules, growth results are on record in PubChem BioAssay (NCI).

Compounds without any hit were thinned out: in the full panel of roughly 83,000, 20% have a hit.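 A percent growth of 40 corresponds to 60% growth inhibition; 0 means no net growth; -100 means all cells died. Active threshold: below 10.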 Activity calls are given as the source filed them.

The first assay relates to 786-0 renal. Description: NCI-60 one-dose screen, 48 h (100 = growth as untreated, 0 = no growth, -100 = all killed). To be noted: 10 µM unless noted.
On to `Cc1cc(=O)[nH]c2c(C#N)cnn12`, for which the growth was 105% (inactive). Same read-out and setting: then `COCCn1c(-c2csc(-c3cn(C)c4ccc(OC)cc34)n2)cc2cccnc21`, with 30.9% (inactive); and `COC(=O)[C@]1(C)CCC[C@]2(C)[C@H]3C[C@H]4C(C(C)C)=C[C@]3(CC[C@H]21)[C@H]1[C@@H]4[C@@H](OCCC#N)CC[C@@H]1OCCC#N`, with 37.3% (inactive).

Take `O=C(NCCCCNC(=O)OCc1ccc2c(Cl)cc(Cl)c(O)c2n1)OCc1ccc2c(Cl)cc(Cl)c(O)c2n1`: the growth is 70.7% (inactive). The same measure, in the same setting: then `COC(=O)c1c2c(c(C)[n+]([O-])c1C)C(=O)C=C(NCc1ccc(Br)cc1)C2=O`, with -8.26% (active); and `CCCCCCNC(=O)Oc1ccc(/C(=C(/C)Cc2ccc(OC)cc2)c2ccc(OCCCN(C)C)cc2)cc1`, with 44.5% (inactive); and `CCCCCCC1(C)NCCO1` (configuration not stated), with 102% (inactive). Same read-out and setting: then `CC[C@]12C=CCN3CC[C@@]4(c5cc(NC(=O)CCC(=O)OCc6cn(Cc7ccc(F)cc7)nn6)c(OC)cc5N(C)[C@H]4[C@@](O)(C(=O)OC)[C@@H]1OC(C)=O)[C@@H]32`, with 96.4% (inactive); and `Oc1c(Cl)cc(Cl)c2ccc(Cn3cc(-c4cc(C(F)(F)F)cc(C(F)(F)F)c4)nn3)nc12`, with 97.3% (inactive); and `O=C1C(Cl)=C(Oc2ccccc2)C(=O)c2ccccc21`, with 94.1% (inactive).

For `COc1ccccc1Nc1nc2c(s1)C1=CC[C@H]3[C@@H]4CC[C@H]([C@H](C)CCCC(C)C)[C@@]4(C)CC[C@@H]3[C@@]1(C)CC2`, the growth was 114% (inactive). Still for that read-out and setting: under `N#Cc1cccc(-c2c(-c3ccc4ccccc4c3)oc3ccccc3c2=O)c1` stands 35.5% (inactive).

The next assay deals with COLO 205 colon. Described as above. The conditions noted are these: 10 µM unless noted.
For the molecule `CCCc1cc(NC)nc(S(=O)(=O)CC)n1`, the growth was 120% (inactive). Same read-out and setting: then `Cc1ccc(Cl)cc1Nc1nc(C(F)(F)F)ccc1C(=O)N/N=C/c1cccnc1`, with 38.9% (inactive); and `Cc1ccc(/C=C2\CN(C(=O)OC(C)(C)C)C/C(=C\c3ccc(C)cc3)C2=O)cc1`, with 51.6% (inactive); and `O=C(Nc1cccc([N+](=O)[O-])c1)c1cc2ccccc2cc1O`, with -66.1% (active). Same read-out and setting: then `NC(=O)c1c(NC(=O)c2ccccc2)sc2c1CCC(=O)C2`, with -49.9% (active). The same measure, in the same setting: then `COc1cc(N2C(=O)[C@H](O)C2c2ccc(SC)cc2)cc(OC)c1OC` (some centres not stated), with -53.3% (active); and `Cn1cc(-c2nc(-c3c[nH]c4ccncc34)cs2)c2ccccc21`, with -67.3% (active); and `OCCNCCCOc1ccc2ncnc(Nc3ccc(Oc4cccc(C(F)(F)F)c4)c(Cl)c3)c2c1`, with -27.7% (active). Turning to `O=S(=O)(NCCNc1cc(-c2c(-c3cccc(O)c3)nc3sccn23)ccn1)c1ccc(C(F)(F)F)cc1`, the growth was 42.6% (inactive). For the molecule `CCOC(=O)c1nc(Nc2ccc(NC(=O)Nc3ccc(F)cc3)cc2)c2ccccc2n1`, the growth was 108% (inactive). The same measure, in the same setting: then `CCN1C(=O)N(CC)C2C1NN=c1s/c(=C\c3cccc([N+](=O)[O-])c3)c(=O)n12` (configuration not stated), with 1.16% (active); and `C#Cc1cccc(Nc2ncnc3ccc(-c4cnc(N)nc4)cc23)c1`, with 52.6% (inactive). Take `CCN(CC)CCSc1nc(-c2ccccc2)c(C#N)c(=O)[nH]1`: the growth is 94.9% (inactive). The same measure, in the same setting: under `CN1C(=O)/C(=C/c2cn(-c3ccccc3)nc2-c2ccccc2)SC1=S` stands 124% (inactive); under `O=C1Nc2ccccc2/C1=C\c1nc(-c2ccccc2)n2ccccc12`, 110% (inactive). On the same count and under the same terms, then `COc1ccc(NC(=O)c2sc3nc(C)c(C(=O)/C=C/c4cccc(OC)c4)cc3c2N)cc1`, with 45.9% (inactive); and `Nc1nc2c([nH]1)c1[nH]c3ccccc3c1c1[nH]c3ccccc3c21`, with -81.3% (active). On the same count and under the same terms, under `Cc1ccc(-c2nc3nc(-c4ccc(F)cc4)nc(N4CCNCC4)c3o2)cc1` stands -78.1% (active); under `COc1ccc(OC)c(C(=O)/C=C/c2cc3c(c(OC)c2OC)OCO3)c1`, 95.8% (inactive). Regarding `CN1C(=O)/C(=C/c2ccc(C(=O)Nc3ncc(Cc4ccc(Cl)cc4)s3)cc2)SC1=S`, the growth was 80.3% (inactive). On the same count and under the same terms, then `O=C(OCc1ccc2c(Cl)cc(Cl)c(O)c2n1)n1cncn1`, with 96.5% (inactive).

For `C[C@]12C=CC(=O)C=C1CCC1C2[C@@H](O)C[C@@]2(C)C1CC[C@]2(O)C(=O)COC(=O)CCC(=O)O` (some centres not stated), the growth is 124% (inactive). The same measure, in the same setting: under `COc1ccc2c(c1)c(-c1noc(C(=O)c3cn(C)c4ccc(Br)cc34)n1)cn2C` stands 110% (inactive); under `COc1ccc(/C=N/C2=C(C#N)C(c3cccc(Cl)c3)c3c(ccc4ccccc34)O2)cc1` (configuration not stated), 31.3% (inactive); under `Cc1ccccc1Cn1cnc2ccc(-c3cc(NC(=O)c4ccc(NC5CCN(C)CC5)cc4)n[nH]3)cc21`, 70.8% (inactive). On to `O=C1CC(N2C(=O)/C(=C/C(Cl)=C\c3ccc([N+](=O)[O-])cc3)SC2=S)C(=O)N1c1ccc(Cl)cc1` (configuration not stated), for which the growth is 4.01% (active).

Consider `CCN(CC)CCOc1ccc(-c2c(-c3ccccc3)c(=O)oc3ccccc23)cc1`, for which the growth is 81.2% (inactive).

For the molecule `CCNC(=O)c1[nH]cc(-c2ccccc2)c1-c1cc(OC)c2c(c1OC)OCO2`, the growth is 111% (inactive). Still for that read-out and setting: then `Cc1cc(=O)[nH]c2c(C#N)cnn12`, with 114% (inactive); and `COCCn1c(-c2csc(-c3cn(C)c4ccc(OC)cc34)n2)cc2cccnc21`, with 37.5% (inactive). For `COC(=O)[C@]1(C)CCC[C@]2(C)[C@H]3C[C@H]4C(C(C)C)=C[C@]3(CC[C@H]21)[C@H]1[C@@H]4[C@@H](OCCC#N)CC[C@@H]1OCCC#N`, the growth is 11.9% (inactive). Same read-out and setting: under `O=C(NCCCCNC(=O)OCc1ccc2c(Cl)cc(Cl)c(O)c2n1)OCc1ccc2c(Cl)cc(Cl)c(O)c2n1` stands 96.3% (inactive); under `COC(=O)c1c2c(c(C)[n+]([O-])c1C)C(=O)C=C(NCc1ccc(Br)cc1)C2=O`, -69.8% (active); under `CCCCCCNC(=O)Oc1ccc(/C(=C(/C)Cc2ccc(OC)cc2)c2ccc(OCCCN(C)C)cc2)cc1`, -84% (active). Same read-out and setting: then `CCCCCCC1(C)NCCO1` (configuration not stated), with 102% (inactive).

Take `CC[C@]12C=CCN3CC[C@@]4(c5cc(NC(=O)CCC(=O)OCc6cn(Cc7ccc(F)cc7)nn6)c(OC)cc5N(C)[C@H]4[C@@](O)(C(=O)OC)[C@@H]1OC(C)=O)[C@@H]32`: the growth is 107% (inactive). The same measure, in the same setting: under `Oc1c(Cl)cc(Cl)c2ccc(Cn3cc(-c4cc(C(F)(F)F)cc(C(F)(F)F)c4)nn3)nc12` stands 66.4% (inactive); under `O=C1C(Cl)=C(Oc2ccccc2)C(=O)c2ccccc21`, 32.3% (inactive).

On to `COc1ccccc1Nc1nc2c(s1)C1=CC[C@H]3[C@@H]4CC[C@H]([C@H](C)CCCC(C)C)[C@@]4(C)CC[C@@H]3[C@@]1(C)CC2`, for which the growth was 106% (inactive).

On to `N#Cc1cccc(-c2c(-c3ccc4ccccc4c3)oc3ccccc3c2=O)c1`, for which the growth is 36.7% (inactive).
